# Assay results taken from PubChem BioAssay (NCATS).
# Several values for one entry are separate records, joined by “and”; a condition that tells them apart may be missing. Equal entries are not always repeated. Unmarked numbers belong to inactive results. Results filed as inconclusive are left out. Entries that show only a call come without a potency. Activity calls are given as the source filed them. Unless noted, calls follow the shape of the dose curve; as a rule, active = well fitted curve in the direction sought with a large enough effect; inconclusive = small, poorly fitted or top-dose-only effect, or another doubt; inactive = no such curve, though single readings can be large; an effect the other way counts as inactive or inconclusive.
# How the values were obtained:
# [1] = qHTS assay for environmental chemicals that activate the Aryl hydrocarbon Receptor (AhR) signaling pathway (AID 651777); details: 1A2-DRE human hepatoma cells, luciferase, 24 h; activation: hits give high values; also: nearly all actives have a fitted effect of over 15% in size
# In short: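 Luminescence read-out: One-Glo added for 30 min at RT after 24 hr compound treatment (37 C, 5% CO2) of human hepatoma cells expressing a DRE/CYP1A2 promoter–luciferase reporter; increased signal indicates AhR activation.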
# [2] = molecular target: Peroxisome proliferator-activated receptor alpha (Homo sapiens) (UniProt Q07869); assay: qHTS assay for small molecule agonists of the peroxisome proliferator-activated receptor alpha (PPARalpha) signaling pathway (AID 651778); details: PathHunter PPARalpha complementation, chemiluminescence, 6 h; hits give high values
# Peroxisome proliferator-activated receptor alpha (Homo sapiens), sequence (Q07869 whole entry, looked up): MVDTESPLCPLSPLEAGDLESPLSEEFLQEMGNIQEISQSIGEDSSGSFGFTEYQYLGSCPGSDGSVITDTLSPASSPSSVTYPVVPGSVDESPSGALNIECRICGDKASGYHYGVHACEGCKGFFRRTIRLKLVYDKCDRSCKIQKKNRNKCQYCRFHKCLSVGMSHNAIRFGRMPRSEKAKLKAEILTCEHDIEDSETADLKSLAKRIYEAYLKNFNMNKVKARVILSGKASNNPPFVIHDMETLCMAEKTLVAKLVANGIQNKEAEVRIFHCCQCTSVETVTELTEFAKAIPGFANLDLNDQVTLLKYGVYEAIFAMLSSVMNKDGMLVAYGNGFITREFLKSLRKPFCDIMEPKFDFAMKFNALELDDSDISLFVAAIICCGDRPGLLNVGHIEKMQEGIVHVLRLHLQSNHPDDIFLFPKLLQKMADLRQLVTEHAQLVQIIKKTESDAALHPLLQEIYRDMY
# In short: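 Cells plated at 2,000/well and held overnight at 37 C, 5% CO2, then compound added by pin tool for 6 hr; after PathHunter detection reagent and 60 min at room temperature, chemiluminescence from enzyme complementation was read.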
# [3] = molecular target: Tumor necrosis factor (Homo sapiens) (UniProt P01375); assay: qHTS assay to identify small molecules that stimulate Tumor Necrosis Factor-alpha (TNF-alpha) secretion (AID 651757; active = well fitted curve in the direction sought with a large enough effect in the signal ratio; the % refers to the signal ratio)
# Tumor necrosis factor (Homo sapiens), sequence (P01375 whole entry, looked up): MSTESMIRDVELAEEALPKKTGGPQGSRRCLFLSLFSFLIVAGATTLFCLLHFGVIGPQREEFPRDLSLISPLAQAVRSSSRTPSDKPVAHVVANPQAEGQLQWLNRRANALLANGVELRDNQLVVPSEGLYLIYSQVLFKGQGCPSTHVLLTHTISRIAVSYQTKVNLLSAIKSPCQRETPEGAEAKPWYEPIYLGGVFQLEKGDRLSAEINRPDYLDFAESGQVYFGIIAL
# In short: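 Secreted TNF-alpha from compound-treated THP-1 cells (17 hrs, 37 C) was quantified with a homogeneous time-resolved fluorescence antibody assay.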
# [4] = molecular target: Nuclear receptor ROR-gamma (Homo sapiens) (UniProt P51449); assay: qHTS assay for small molecule antagonists of the retinoid-related orphan receptor gamma (ROR-gamma) signaling pathway (AID 651802); also: nearly all actives have a fitted effect of over 60% in size; also: potency is read from the fitted curve at half-maximal effect
# Nuclear receptor ROR-gamma (Homo sapiens), sequence (P51449 whole entry, looked up): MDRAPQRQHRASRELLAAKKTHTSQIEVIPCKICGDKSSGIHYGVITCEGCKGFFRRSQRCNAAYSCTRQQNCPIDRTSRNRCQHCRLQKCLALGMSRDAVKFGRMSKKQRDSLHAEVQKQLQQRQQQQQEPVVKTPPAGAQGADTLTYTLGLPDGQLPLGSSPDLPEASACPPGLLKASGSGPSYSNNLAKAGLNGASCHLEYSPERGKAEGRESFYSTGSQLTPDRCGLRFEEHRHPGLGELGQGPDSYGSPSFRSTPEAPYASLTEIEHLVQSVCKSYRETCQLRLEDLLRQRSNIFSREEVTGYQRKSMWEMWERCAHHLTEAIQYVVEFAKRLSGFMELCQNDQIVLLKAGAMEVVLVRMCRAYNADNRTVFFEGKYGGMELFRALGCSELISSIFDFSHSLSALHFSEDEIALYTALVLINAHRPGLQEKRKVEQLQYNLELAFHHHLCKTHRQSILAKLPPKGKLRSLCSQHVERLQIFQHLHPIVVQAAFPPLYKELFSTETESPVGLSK
# In short: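 Antagonism is scored as a fall in luminescence from a RORE-luciferase reporter in CHO cells expressing ROR under a TET-inducible promoter, measured 16hr after doxycycline induction in the presence of compound.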
# [5] = qHTS assay for small molecule agonists of the antioxidant response element (ARE) signaling pathway measured by Nrf2-dependant transcriptional activity (AID 720636; active = well fitted curve in the direction sought with a large enough effect in the repeat runs; an effect the other way counts as inactive or inconclusive; also: potency is read from the fitted curve at half-maximal effect;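 as to activation: HepG2 cells with an ARE-driven luciferase reporter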)
# In short: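 HepG2 ARE-luc reporter line, 1% dialyzed FBS; 6 hr attachment at 37 C, compound pinned in, 16 hr at 37 C/5% CO2; ONE-Glo, 30 min RT, luminescence read.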
# [6] = qHTS assay to identify small molecules that stimulate interleukin-8 (IL-8) secretion (AID 651758; active = well fitted activation curve with a large enough effect in the signal ratio; the % refers to the signal ratio)
# In short: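 THP-1, 2000 cells/well; cpd 16 h, 37 C; add cryptate + XL665 anti-IL-8 Abs; RT 1-3 h; TR-FRET read.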
# [7] = qHTS for compounds that reverse cellular toxicity of Amyloid beta (A-beta) peptide in yeast: LOPAC Validation Assay (AID 720559)
# In short: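 Yeast expressing toxic A-beta grown with pinned compounds at 30 C for 48 hr. Growth measured as absorbance at 600 nm; data normalized to DMSO and to an equimolar FeCl3/clioquinol mixture as positive control.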
# [8] = qHTS for Activators of Parkin Expression: LOPAC Validation Assay (NLuc Reporter) (AID 720572; also: potency is read from the fitted curve at half-maximal effect)
# In short: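 Neuronal line stably carrying a FLuc/NLuc coincidence reporter under the Parkin promoter, seeded 24 h, then dosed in 7-point series for 24 h at 37 C. NLuc luminescence read after FLuc; normalized to DMSO and positive control (100%).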
# [9] = qHTS for Activators of Parkin Expression: LOPAC Validation Assay (FLuc Reporter) (AID 720573)
# In short: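 Neuronal cell line stably expressing FLuc/NLuc coincidence reporter under the Parkin promoter, 1,500 cells/well, dosed 24 h after seeding in 7-point series for 24 h at 37 C. FLuc luminescence read; normalized to DMSO and positive control (100%).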
# [10] = molecular target: Arylsulfatase A (Homo sapiens) (UniProt P15289); assay: qHTS screen for enhancers of Arylsulfatase A (ASA1): LOPAC Validation Assay (AID 720538); also: potency is read from the fitted curve at half-maximal effect
# Arylsulfatase A (Homo sapiens), sequence (P15289 whole entry, looked up): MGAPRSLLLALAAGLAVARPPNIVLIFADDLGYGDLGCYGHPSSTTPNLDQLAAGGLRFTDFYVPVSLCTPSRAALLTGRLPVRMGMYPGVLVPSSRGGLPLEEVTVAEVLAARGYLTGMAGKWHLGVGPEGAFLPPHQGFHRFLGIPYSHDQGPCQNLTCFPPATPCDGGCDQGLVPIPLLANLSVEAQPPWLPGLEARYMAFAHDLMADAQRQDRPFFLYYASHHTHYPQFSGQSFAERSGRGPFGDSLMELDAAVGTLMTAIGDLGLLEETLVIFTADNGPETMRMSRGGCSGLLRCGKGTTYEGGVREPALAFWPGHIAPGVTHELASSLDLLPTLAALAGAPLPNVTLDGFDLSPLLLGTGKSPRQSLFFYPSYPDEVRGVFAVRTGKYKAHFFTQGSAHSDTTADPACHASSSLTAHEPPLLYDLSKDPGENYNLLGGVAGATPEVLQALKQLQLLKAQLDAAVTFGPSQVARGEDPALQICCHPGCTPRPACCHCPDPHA
# In short: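 SV40-transformed fibroblasts from an MLD patient (ASA-I179S) were treated with compound for 48 h at 37 C. They were then lysed with 0.5 mM pNCS substrate (final) for 14 h at room temperature and stopped with NaOH; signal read by fluorescence (Ex 525/Em 598 nm), with increase denoting enhanced activity.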
structure (smiles),measurement,setting,value
O=[N+]([O-])C(Br)(CO)CO,activation,[1],5.58%
same,max response,[2],0.217%
O=[N+]([O-])c1ccccc1,outcome,[3],inactive
same,activation,[1],-1.49% and 0.199%
same,max response,[2],0.135% and -4.33%
same,Potency,[4],inactive
same,Potency,[5],inactive
O=[N+]([O-])c1ccc(F)c([N+](=O)[O-])c1,activation,[1],0.408%
same,max response,[2],-10.2%
same,Potency,[4],33.5 µM (active)
same,Potency,[5],inactive
CCCCCCCCOC(=O)c1ccccc1C(=O)OCCCCCCCC,outcome,[3],inactive
same,activation,[1],-0.0695% and 0.763%
same,max response,[2],0.808% and 0.946%
same,Potency,[4],inactive
same,Potency,[5],inactive
Clc1ccccc1Cl,outcome,[3],inactive
same,activation,[1],-0.403%
same,max response,[2],-2.32%
same,Potency,[4],inactive
same,Potency,[5],inactive
[O]=[Cr](=[O])([OH])[O][Cr](=[O])(=[O])[OH],outcome,[3],inactive
same,Potency,[6],inactive
same,activation,[1],0.789% and 0.878% and -0.644%
same,max response,[2],-2.4% and -2.51% and -6.59%
same,Potency,[4],33.5 µM (active) and 16.8 µM (active)
same,Potency,[5],inactive
O=C1C=CC(=O)C=C1,outcome,[3],inactive
same,activation,[1],1.56%
same,max response,[2],-5.62%
same,outcome,[7],inactive
same,Potency,[8],inactive
same,outcome,[9],inactive
same,Potency,[5],inactive
C[CH2][Hg][S]c1ccccc1C(=O)O,activation,[1],-11.2%
same,max response,[2],-9.74%
NC(C(=O)O)c1cc(=O)[nH]o1 (centres undefined),Potency,[10],inactive
same,outcome,[7],inactive
same,Potency,[8],inactive
same,outcome,[9],inactive
O=c1[nH]c(=O)n(Cl)c(=O)n1Cl,activation,[1],-2.06%
same,max response,[2],3.21%
same,Potency,[5],inactive
C/C(O)=C(\C#N)C(=O)Nc1cc(Br)ccc1Br,Potency,[10],inactive
same,outcome,[7],inactive
same,Potency,[8],inactive
same,outcome,[9],inactive
CC[C@H](C)[C@H]1O[C@]2(C=C[C@@H]1C)C[C@@H]1C[C@@H](C/C=C(\C)[C@@H](O[C@H]3C[C@H](OC)[C@@H](O[C@H]4C[C@H](OC)[C@@H](O)[C@H](C)O4)[C@H](C)O3)[C@@H](C)/C=C/C=C3\CO[C@@H]4[C@H](O)C(C)=C[C@@H](C(=O)O1)[C@]34O)O2,activation,[1],-12.2%
same,max response,[2],7.18%
same,Potency,[5],inactive
NC(Cc1ccc(N(CCCl)CCCl)cc1)C(=O)O (centres undefined),Potency,[10],inactive
same,outcome,[7],inactive
same,Potency,[8],inactive
same,outcome,[9],inactive
CN1CC[C@@]2(C)c3cc(O)ccc3N(C)C12 (some centres undefined),Potency,[10],inactive
same,outcome,[7],inactive
same,Potency,[8],inactive
same,outcome,[9],inactive
C[N+]1(C)CCN(c2ccccc2)CC1,Potency,[10],inactive
same,outcome,[7],inactive
same,Potency,[8],inactive
same,outcome,[9],inactive
COc1ccc2c(c1O)-c1cccc3c1[C@@H](C2)N(C)CC3,Potency,[10],inactive
same,outcome,[7],inactive
same,Potency,[8],inactive
same,outcome,[9],inactive
N#CN,activation,[1],1.29%
same,max response,[2],0.0862%
same,Potency,[5],inactive
[Cl-].[Cl-].[Hg+2],activation,[1],1.68%
same,max response,[2],-13.7%
same,Potency,[4],1.06 µM (active)
same,Potency,[5],21.1 µM (active)
CC(C)Nc1ccc(Nc2ccccc2)cc1,max response,[2],-3.2%
COc1ccc2c(c1)C13CCCCC1C(C2)N(C)CC3 (centres undefined),Potency,[10],inactive
same,outcome,[7],inactive
same,Potency,[8],inactive
same,outcome,[9],inactive
C[N+](C)(C)CC#CCOC(=O)Nc1cccc(Cl)c1,Potency,[10],inactive
same,outcome,[7],inactive
same,Potency,[8],inactive
same,outcome,[9],inactive
O=C(O)c1cc[c]([Hg][Cl])cc1,activation,[1],-2.48%
same,max response,[2],-9.79%
same,Potency,[10],inactive
same,outcome,[7],inactive
same,outcome,[9],inactive
OCc1cnc[nH]1,Potency,[10],inactive
same,outcome,[7],inactive
same,Potency,[8],inactive
same,outcome,[9],inactive
COc1ccc2c(c1)/C(=C/c1cnc[nH]1)C(=O)N2,Potency,[10],inactive
same,outcome,[7],inactive
same,Potency,[8],23.1 µM (active)
same,outcome,[9],inactive
NNC(=O)c1ccc(O)cc1,Potency,[10],inactive
same,outcome,[7],inactive
same,Potency,[8],inactive
same,outcome,[9],inactive
CCCn1c(=O)c2[nH]c(C3CCCC3)nc2n(CCCOC(=O)c2ccc(S(=O)(=O)F)cc2)c1=O,Potency,[10],inactive
same,outcome,[7],inactive
same,Potency,[8],inactive
same,outcome,[9],inactive
CCCN1CCC[C@@H](c2cccc(O)c2)C1,Potency,[10],inactive
same,outcome,[7],inactive
same,Potency,[8],inactive
same,outcome,[9],inactive
N[C@@H](Cn1ccc(=O)[nH]c1=O)C(=O)O,Potency,[10],inactive
same,outcome,[7],inactive
same,Potency,[8],inactive
same,outcome,[9],inactive
ClC1C(Cl)C(Cl)C(Cl)C(Cl)C1Cl (centres undefined),activation,[1],1.78% [middle of 4 runs]
same,max response,[2],1.56% [middle of 4 runs]
same,Potency,[5],inactive
O=C1C[C@@H]2OCC=C3CN4CC[C@]56c7ccccc7N1[C@H]5[C@H]2[C@H]3C[C@H]46,activation,[1],0.363%
same,max response,[2],-1.11%
same,Potency,[5],inactive
CCOC(=O)c1ncn2c1[C@@H]1CCCN1C(=O)c1cc(OC)ccc1-2,Potency,[10],inactive
same,outcome,[7],inactive
same,Potency,[8],inactive
same,outcome,[9],inactive
Clc1cc(I)cc(Cl)c1NC1=NCCN1,Potency,[10],inactive
same,outcome,[7],inactive
same,Potency,[8],inactive
same,outcome,[9],inactive
NC(Cc1cc(O)c(O)cc1O)C(=O)O (centres undefined),Potency,[10],16.9 µM (active)
same,outcome,[7],inactive
same,Potency,[8],inactive
same,outcome,[9],inactive
